Source: PubChem BioAssay (SRMLSC)
A340 absorber: compound light absorbance at 340 nm, profiling panel, artefact control, biochemical, MLSMR library, data from PS, PMK, MK assays. compound absorbance at 340 nm, fold over control. fold change at 10 µM. 65,000 tested, under 10 active. AID 708, 2007;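 active = at 10 µM dose, initial 340 nm absorbance at least 2 fold that of control wells; inactive = change under 2 fold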;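 also: initial absorbance extrapolated from kinetic A340 decline of NADH oxidation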
DPM-DC inhibit: S. pneumoniae DPM-DC inhibitors, primary screen, biochemical, PK/LDH-coupled NADH fluorescence. purified DPM-DC. diphosphomevalonate decarboxylase (Streptococcus pneumoniae D39). calls only at 10 µM. actives 0.49% (n = 65,000). AID 556, 2006;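 active = the 320 compounds with the highest percent inhibition in the single-dose primary screen, excluding strongly autofluorescent ones, cut at about 32% in these data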;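 also: kinetic rate of NADH fluorescence loss reporting ADP formed by the decarboxylase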
NADH coupling: inhibitors of PK/LDH coupling enzymes, profiling panel, artefact control, biochemical, MLSMR library; coupled PK/LDH NADH assays, four targets; IC50, µM (series often up to 10 µM), without a hit: at the highest dose inhibition; actives 0.02% (n = 65,000);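 active = single-dose screening hits from any of four coupled enzyme assays that gave an IC50 when retested across doses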;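 also: the DPM-DC format reads NADH fluorescence rather than 340 nm absorbance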
MK inhibit: S. pneumoniae MK inhibitors, primary screen, biochemical, PK/LDH-coupled NADH absorbance; purified MK, PK/LDH-coupled NADH absorbance 340 nm; inhibition, % at 10 µM; actives 0.48% (n = 65,000);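 active = ranked among the strongest by inhibition in the single 10 µM screen, a fixed top-ranked set picked for dose follow-up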
Spn PMK inh: S. pneumoniae PMK inhibitors, primary screen, biochemical, mevalonate pathway, pilot trial included | phosphomevalonate kinase (Streptococcus pneumoniae D39) | purified PMK, PK/LDH-coupled NADH absorbance 340 nm | inhibition, % at 10 µM | actives 0.49% (n = 65,000) | AID 539, 2006;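 active = top-ranked compounds by inhibition in the single 10 µM screen, taking a fixed number of the strongest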;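 also: 0% = full reaction with DMSO carrier and 100% = background rate without enzyme reaction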
Fluor 339 460: intrinsic fluorescence of library compounds, ex339/em460 – biochemical, MLSMR library, data from DPM-DC assay, artefact control, profiling panel; compound autofluorescence, ex339/em460 nm, NADH buffer; active compounds read high; 1 = no-compound wells, NADH background; fluorescence fold increase at 10 µM; actives 5.5% (n = 65,000); AID 709, 2007;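 active = at 10 µM, mean starting fluorescence two-fold or more over control wells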;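 also: signal is the first read of a kinetic run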
An asterisk follows results filed as active; i = inactive; · = no result given; + = active, no number. The list is not random: actives were taken first. Their share in the collection is about 6.8%.

SMILES	A340 absorber	DPM-DC inhibit	NADH coupling	MK inhibit	Spn PMK inh	Fluor 339 460
CCn1nc(-c2cccs2)nc2c(=O)n(C)c(=O)nc1-2	0.5	+	8.44µM*	63.0*	11.0	0.06
CCCCn1c(NC(=O)c2ccco2)c(C(=O)OCC)c2nc3ccccc3nc21	1.14	·	7.0%	4.0	10.0	3.81*
c1ccc2c(CN3CCN(C4CCCCC4)CC3)c[nH]c2c1	1.01	i	3.0%	9.0	0.0	1.16
O=c1c2ccccc2nc(N2CCCC2)n1-c1ccc(Cl)cc1	1.02	i	4.0%	1.0	0.0	3.33*
CCSc1cc(C2C(C#N)=C(N)Oc3n[nH]c(C)c32)c(C)o1 (stereo not drawn)	1.03	i	2.0%	6.0	0.0	1.09
O=C(Cn1c(=O)c(C(F)(F)F)nc2ccccc21)N1CCC2(CC1)OCCO2	1.06	i	12.0%	0.0	15.0	2.02*
CCOC(=O)c1c(N)n(Cc2ccco2)c2nc3ccccc3nc12	1.07	·	8.0%	8.0	8.0	2.25*
CCCCCCn1c(N)c(C(=O)NCCN2CCOCC2)c2nc3ccccc3nc21	0.99	·	8.0%	12.0	4.0	3.93*
COc1ccc(Cn2c(N)c(C(=O)NCc3ccco3)c3nc4ccccc4nc32)cc1	1.05	·	1.0%	0.0	2.0	4.89*
CN(C)P(=O)(C(Cl)=C(N1CCCCC1)N1CCCCC1)N(C)C	1	i	5.0%	6.0	8.0	1.12
Nc1c(C(=O)OC2CCCCC2)c2nc3ccccc3nc2n1CC1CCCO1 (stereo not drawn)	1.05	·	10.0%	9.0	10.0	3.61*
COCCOC(=O)c1c(N)n(Cc2ccccc2)c2nc3ccccc3nc12	1.08	·	11.0%	10.0	12.0	3.88*
CCOCCCNC(=O)CN1C2CCC1CC(O)(c1ccc(OC)cc1)C2 (stereo not drawn)	1	i	4.0%	4.0	9.0	1.12
Cn1cc(C(=O)N2CCC3(CC2)OCCO3)c2c3ccccc3n(C)c2c1=O	1.07	i	11.0%	1.0	9.0	3.37*
CC(=O)N1CCC2(CC1)CC(=O)c1cc(OCC(=O)N3CCN(C)CC3)ccc1O2	1	·	5.0%	0.0	9.0	5.09*
CCCCCn1c(N)c(C(=O)NCCN2CCOCC2)c2nc3ccccc3nc21	1.05	·	6.0%	4.0	7.0	2.12*
O=C(c1cc2c(s1)-c1ccccc1OC2)N1CCC2(CC1)OCCO2	1.08	·	3.0%	0.0	6.0	5.07*
Cn1c2ccccc2c2c(C(=O)N3CCC4(CC3)OCCO4)cn(C3CCCCC3)c(=O)c21	1.06	·	10.0%	1.0	19.0	2.12*
CC1CCC(C(=O)NC(C(=O)N2CCC3(CC2)OCCO3)C(C)C)CC1 (stereo not drawn)	0.97	i	2.0%	2.0	11.0	1.01
CCCCCCOC(=O)c1ccccc1N	1.05	·	4.0%	4.0	4.0	2.1*
CCCCOCCCn1c(N)c(C(=O)OCCOC)c2nc3ccccc3nc21	1.07	·	9.0%	12.0	5.0	2.33*
CC(C)CCOC(=O)c1c(N)n(CC2CCCO2)c2nc3ccccc3nc12 (stereo not drawn)	1.07	·	9.0%	8.0	10.0	3.9*
CNP(=S)(NC)OCCOc1ccc(OC)cc1	1.03	i	3.0%	8.0	1.0	1.11
CC(C)Cc1[nH]c(=O)c(C#N)c2c1CCC2	1.06	·	5.0%	6.0	4.0	2.31*
Cn1cccc1CNCCc1ccccc1F	1.02	i	8.0%	8.0	15.0	1.12
SMILES	A340 absorber	DPM-DC inhibit	NADH coupling	MK inhibit	Spn PMK inh	Fluor 339 460
CC(C)=CCC12CN3CCN(CC(C3)C1=O)C2	0.97	i	6.0%	9.0	8.0	1.1
COc1ccc(CN2CCN(C(=O)Cc3ccccc3)CC2)c(OC)c1	1.03	i	7.0%	52.0*	0.0	1.02
COc1ccccc1N1CCN(Cc2ccccc2F)CC1	1.05	i	17.0%	51.0*	0.0	1.01
COCCCn1c(N)c(C(=O)NCCC(C)C)c2nc3ccccc3nc21	1.04	·	8.0%	6.0	9.0	3.74*
CCCC12CN3CN(C1)CC(CCC)(C3)C2O (stereo not drawn)	1.02	i	3.0%	0.0	9.0	1.05
CC(C(=O)c1c[nH]c2ccccc12)N1CCc2ccccc2C1 (stereo not drawn)	1.04	i	4.0%	6.0	6.0	1.14
C#CCN(C)C(C)Cc1ccccc1 (stereo not drawn)	0.97	i	3.0%	5.0	3.0	1
CC(C)Cn1cc(C(=O)N2CCC3(CC2)OCCO3)c2c3ccccc3n(C)c2c1=O	1.03	·	11.0%	8.0	14.0	4.29*
O=C(Cn1ncc2ccsc2c1=O)N1CCC2(CC1)OCCO2	1.02	i	1.0%	3.0	0.0	1.07
O=C(O)c1nonc1-c1nonc1C(=O)O	1.01	i	2.0%	5.0	13.0	1.02
CC(C)[C@H]1C(=O)N2CCC[C@H]2[C@]2(O)O[C@](NC(=O)[C@@H]3C=C4c5cccc6[nH]cc(c56)C[C@H]4N(C)C3)(C(C)C)C(=O)N12	0.98	i	7.0%	9.0	0.0	2.35*
Nc1c(C(=O)NCc2ccco2)c2nc3ccccc3nc2n1Cc1ccc(F)cc1	1.08	·	4.0%	4.0	3.0	2.25*
CCCCP(=O)(O)c1ccccc1	1.04	i	4.0%	5.0	7.0	1.1
O=C(CCCN1CCC2(CC1)C(=O)NCN2c1ccccc1)c1ccc(F)cc1	0.97	i	2.0%	4.0	2.0	1.01
c1ccc2c(CN3CCCCCCC3)c[nH]c2c1	1.05	i	20.0%	48.0*	12.0	1.06
CCCn1nc2ccccc2c1P(=O)(N1CCOCC1)N1CCOCC1	0.98	i	5.0%	2.0	14.0	1.12
CCCCn1c(=O)c(C(=O)Nc2nc3ccccc3[nH]2)c(O)c2ccccc21	1.05	i	10.0%	14.0	9.0	1.68
CN1CCN(C(=O)OC2c3nccnc3C(=O)N2c2ccc(Cl)cn2)CC1 (stereo not drawn)	0.99	i	3.0%	4.0	4.0	1.22
CC(C)C1(C)N=C(c2nc3ccccc3cc2C(=O)O)NC1=O (stereo not drawn)	1.03	i	9.0%	10.0	16.0	1.03
COCC(C)OC(=O)c1c(N)n(Cc2ccco2)c2nc3ccccc3nc12 (stereo not drawn)	1.07	·	5.0%	1.0	9.0	2.32*
CC(C)OC(=O)c1c(N)n(CC2CCCO2)c2nc3ccccc3nc12 (stereo not drawn)	1.03	·	5.0%	9.0	15.0	3*
CC(=O)Nc1ccccc1OP1(=O)COc2ccccc2OC1	1.01	i	7.0%	9.0	13.0	1.13
